Assay results reported in PubChem BioAssay AID488932 (Broad Institute, 2010).
Results with a measured potency or affinity are listed apart. Unmarked numbers belong to inactive results. Active and inactive are the calls of the source.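 The calls were made as follows: active = growth signal falls, with fitted half-maximal dose at most ten times the top valid dose; inconclusive = flat curve with a partial drop, or a poorly fitting curve; inactive = the rest, including compounds that raise signal.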

assay: Candida albicans growth inhibition, agent alone, dose response, counter-screen for reversing antifungal drug resistance, CaCi-2 strain, no fluconazole, dry powder, set 4 (AID 488932); conditions: C. albicans CaCi-2 (fluconazole-resistant clinical isolate) growth, Alamar Blue, 48 h; series mostly up to 26 µM; activity change, negative = inhibition: at the top concentration

| SMILES | activity change, negative = inhibition | outcome |
| --- | --- | --- |
| CC1CN(c2ccnc3cc(Cl)ccc23)CCN1C(=O)c1ccc(Cl)cc1 (stereo not drawn) | 36% | – |
| Cc1ccc(N2CCN(C(=O)c3ccc(Cl)cc3)CC2)nn1 | 23.3% | – |
| CC(C)C(=O)N1CCN(c2ccnc3cc(Cl)ccc23)CC1 | 31.9% | – |
| O=C(c1ccc(Cl)cc1)N1CCN(c2ccncc2)CC1 | 9.56% | – |
| O=C(c1ccc(Cl)cc1)N1CCN(c2nc3ccccc3s2)CC1 | 15% | – |
| Cc1cc(N2CCN(C(=O)c3ccc(Cl)cc3)CC2)c2ccc(F)cc2n1 | 28.9% | – |
| O=C(c1ccc(Cl)cc1)C1CCN(c2ccnc3cc(Cl)ccc23)CC1 | 18.3% | – |
| O=C(c1ccc(Cl)cc1)N1CCN(c2ccnc3cc(Cl)ccc23)CC1 | – | inactive |
| O=C(C1CCC1)N1CCN(c2ccnc3cc(Cl)ccc23)CC1 | 58.1% | – |
| Cc1ccc(C(=O)N2CCN(c3ccnc4cc(Cl)ccc34)CC2)cc1 | 9.7% | – |
| O=C(c1ccc(Cl)cn1)N1CCN(c2ccnc3cc(Cl)ccc23)CC1 | 70.8% | – |
| O=C(c1ccc(Cl)cc1)N1CCN(c2ccnc3ccccc23)CC1 | 35.2% | – |
| O=C(C1CCCC1)N1CCN(c2ccnc3cc(Cl)ccc23)CC1 | 3.25% | – |
| Clc1ccc2c(N3CCNCC3)ccnc2c1 | 9.3% | – |
| CC(C)CC(=O)N1CCN(c2ccnc3cc(Cl)ccc23)CC1 | 44.8% | – |
| O=C(c1ccc(Cl)cc1)N1CCN(c2cccc(C(F)(F)F)n2)CC1 | 20.3% | – |
| O=S(=O)(c1ccc(Cl)cc1)N1CCN(c2ccnc3cc(Cl)ccc23)CC1 | 35% | – |
| O=C(c1ccc(Cl)cc1)N1CCN(c2ccnc3ccc(Cl)cc23)CC1 | 19% | – |
| O=C(c1ccc(F)cc1)N1CCN(c2ccnc3cc(Cl)ccc23)CC1 | 20.7% | – |
| O=C(c1cccs1)N1CCN(c2ccnc3cc(Cl)ccc23)CC1 | -16% [at 12 µM] | – |
| O=C(c1ccc(Cl)nc1)N1CCN(c2ccnc3cc(Cl)ccc23)CC1 | 51% | – |
| Cc1cccc(N2CCN(C(=O)c3ccc(Cl)cc3)CC2)n1 | 61.1% | – |
| O=C(c1ccc(Cl)cc1)N1CCN(c2nc3ccccc3o2)CC1 | 16.5% | – |
